# Source: PubChem
# Most compounds without a hit are left out; they make up all but 19% or so of the library.
# HT1080 IDH1KD tx – kills HT-1080 cells with IDH1 knockdown; HT-1080 IDH1 knockdown viability, ATP luminescence, 48 h; Potency, µM (titrated, usually from 46.1 µM), without a hit: top-dose activity, negative = toxicity, most hits filed as cytotoxic; 360,000 tested, 2% active;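 also: potency is read from the fitted curve at half-maximal effect; 0% = DMSO wells and -100% = cell-free medium wells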
#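 % activity derives from luminescence (CellTiter-Glo), normalised to DMSO and no-cell wells. HT-1080-IDH1KD cells, 750/well, had 48 h compound exposure at 37 °C.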
# DT40 TDP1 CPT – growth inhibition of DT40 Tdp1-/-;hTDP1 cells with camptothecin (screen for TDP1 inhibitors) | chicken DT40 Tdp1-/-;hTDP1 cells + 20 nM CPT, ATP luminescence, 48 h | Potency, µM (highest dose often 46.2 µM), for inactives: at the highest dose activity change, negative = growth inhibition, hits mostly inhibitors | 420,000 tested, 12% active | AID 686979; also: potency is read from the fitted curve at half-maximal effect; nearly all actives have a fitted effect of over 55% in size
#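 Chicken DT40 Tdp1-/- cells stably complemented with human TDP1 were seeded at 400 cells/well in medium containing 20 nM camptothecin, exposed to pin-transferred compounds, and grown at 37 °C for at least 48 hr. Viability was read as ATP luminescence.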
# TDP1 cell noCPT – qHTS for Inhibitors of human tyrosyl-DNA phosphodiesterase 1 (TDP1): qHTS in cells in absence of CPT; DT40 Tdp1-/- hTDP1 cells, no CPT, ATP luminescence, 48 h; Potency, µM (titrated, usually from 46.2 µM), for the others: top-dose activity change, negative = growth inhibition, most hits filed as inhibitors; 420,000 tested, 15% active; also: potency is read from the fitted curve at half-maximal effect; nearly all actives have a fitted effect of over 55% in size
#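 Stably hTDP1-transfected Tdp1-null chicken DT40 cells were treated with library compounds minus camptothecin and grown for at least 48 hr at 37 °C, after which cellular ATP was quantified by luminescence.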
# HT1080NT lethal – kills 2HG-producing HT-1080-NT fibrosarcoma cells. HT-1080-NT fibrosarcoma viability, CellTiter-Glo ATP luminescence, 48 h. Potency, µM (series often up to 46.1 µM), inactives show at the top dose activity, negative = less viability, actives largely listed as cytotoxic. 360,000 tested, 1.6% active. AID 686970;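 also: NT is the 2HG producing partner of a matched IDH1 knockdown line; potency is read from the fitted curve at half-maximal effect; 0% = DMSO-treated cells and -100% = media-only wells without cells; nearly all actives have a fitted effect of over 55% in size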
#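 A 48-hour cytotoxicity screen used HT-1080-NT cells plated 2 hours before compound delivery. ATP-based CellTiter-Glo luminescence measured viability, normalized to DMSO and no-cell controls.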
# IL1B secr inh – inhibitors of inflammasome signaling (IL-1 beta secretion) | THP-1 LPS/ATP IL-1B secretion, AlphaLISA, 16 h; active compounds read low | activity change, % at 57.5 µM | 360,000 tested, 4.7% active | AID 743279; in the data active = activity change below about -50%; inconclusive = mostly about -30% to -49%
#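 Secreted IL-1B measured by AlphaLISA bead assay after 16 h compound exposure of THP-1 cells; compounds (final up to 57.5 uM) added 1 h before LPS (250 ng/mL) and ATP (1.25 mM) stimulation; lower signal means less secretion.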
# * = called active by the depositor; ? = inconclusive; · = not tested or not shown. Unless noted, calls follow the shape of the dose curve; as a rule, active = well fitted curve in the direction sought with a large enough effect; inconclusive = small, poorly fitted or top-dose-only effect, or another doubt; inactive = no such curve, though single readings can be large; an effect the other way counts as inactive or inconclusive. Unless noted, % is scaled to controls: 0 for no effect and ±100 for the full control effect.
SMILES,HT1080 IDH1KD tx,DT40 TDP1 CPT,TDP1 cell noCPT,HT1080NT lethal,IL1B secr inh
CN(C)CCCNCC(=O)c1c(-c2ccccc2)n(C)c2ccccc12,?,29µM*,18µM*,?,-20
COc1cc(/C=N/NC(=O)c2c(C)nnn2-c2nonc2N)ccc1O,-24%,4%,-9%,?,-1
CCOc1ccc(Cl)cc1CNCCCSc1nnnn1C,·,-26%,-29%,·,·
CC(=C/c1ccccc1)/C=N/NC(=O)c1nnn(-c2nonc2N)c1CN1CCC(C)CC1,-2%,?,18µM*,0%,-11
CCN(C(=O)CCc1nc(-c2ccc(OC)cc2)no1)c1cc(OC)ccc1OC,-10%,?,?,-12%,-10
Cc1cc(OCC(=O)N2CCC(O)CC2)c2c(C)cc(=O)oc2c1,2%,10%,12%,0%,-7
CC(C)Cc1ccc(S(=O)(=O)NCc2nc3cccnc3n2Cc2ccccc2)cc1,·,?,18µM*,·,·
CCOc1ccccc1N(CC(=O)N1CCOCC1)S(=O)(=O)c1ccc(SC)cc1,2%,?,-6%,2%,27
COc1ccc(N2CCOCC2)c(NC(=O)c2cccs2)c1,-13%,?,?,-15%,-20
c1ccc(Sc2nc(N3CCCCC3)nc(N3CCCCC3)n2)nc1,2%,?,18µM*,4%,23
COc1cc(C)c(CN2CCC(n3nccc3NC(=O)C3CC3)CC2)cc1C,5%,9%,-4%,5%,19
O=C(Nc1sc2c(c1C(=O)O)CCC2)c1cccs1,0%,-7%,-16%,-1%,-4
COC(=O)C1=C(C)N=c2s/c(=C/c3ccoc3)c(=O)n2C1c1ccccc1 (configuration not stated),-2%,23µM*,?,-1%,-1
CC(C)NC(=O)c1cccc2c1-c1ccccc1C2=O,12%,-16%,0%,3%,-1
CCOC(=O)c1[nH]c2c(c1Cc1ccccc1)C(=O)CC(c1ccc(Cl)cc1)C2 (configuration not stated),·,16µM*,23µM*,·,·
CC1=C(C(=O)Nc2ccc(C)cc2C)C(c2ccccc2C)n2ncnc2N1 (configuration not stated),·,-6%,3%,·,·
CCOc1ccc(-c2cn3c(n2)sc2cc(C(=O)NCCCN4CCCCCC4)ccc23)cc1,·,5.8µM*,6.5µM*,·,·
CC(OC(=O)C1=COCCO1)C(=O)c1ccc(C(C)(C)C)cc1 (configuration not stated),-2%,?,?,-14%,9
CC(=O)Nc1ccc(NC(=O)C(C)OC(=O)CCCOc2ccc(Cl)cc2C)cc1 (configuration not stated),-16%,-17%,-25%,-4%,36
COc1ccc(C)cc1S(=O)(=O)N(CC(=O)Nc1ccc2c(c1)OCCO2)Cc1ccccc1,-28%,10µM*,?,-3%,-7
COc1ccc(C)cc1S(=O)(=O)N(CC(=O)N1CCCC1)c1ccccc1,4%,7%,-4%,5%,12
CCOC(=O)c1c(NC(=O)c2ccco2)n(C2CCCCC2)c2nc3ccccc3nc12,16µM*,7.3µM*,8.2µM*,?,-21
COC(=O)c1c(NC(=O)C2COc3ccccc3O2)sc2c1CCN(C(=O)OC)C2 (configuration not stated),7%,16µM*,21µM*,7%,?
COc1ccccc1C(NC(=O)C1CCN(CCOc2ccccc2)CC1)c1ccccn1 (configuration not stated),15%,?,?,?,-12
COc1cccc(N2C(=NC(=O)C3CCCCC3)SC3CS(=O)(=O)CC32)c1 (configuration not stated),13%,2%,3%,13%,-5
O=C(CN1CCN(Cc2cccc(Cl)c2)C1=O)NCc1cccs1,-11%,-5%,-19%,-9%,-20
Cc1cccc(N2CCN(CC(=O)NCc3ccc(Cl)cc3)CC2)c1C,-27%,?,4.1µM*,-16%,-64*
